High-throughput results from PubChem BioAssay.
A selection: hits, their analogues and other compounds. The true share with any hit is near 1.7%.
GLP1R inv ag – qHTS of GLP-1 Receptor Inverse Agonists (Inhibition Mode) | HEK293 GLP-1R CRE-luciferase, luminescence, 24 h; GLP-1R form is constitutively active | Glucagon-like peptide 1 receptor (Homo sapiens), P43220 | Potency, µM (titrated, usually from 38.3 µM), inactives show at the top dose activity change, negative = inhibition, usual class: inhibitors | 1.6% of 410,000 active; note: potency is the fitted concentration of half-maximal effect; % is set by controls: 0 for no effect and ±100 for the full control effect; nearly all actives have a fitted effect of over 55% in size
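Inverse agonism was detected as reduced cAMP-driven luciferase luminescence after 24 h compound treatment. The cells were HEK293 clones expressing constitutively active human GLP-1R with the reporter. Reporter-only and GPR119 cell lines served as counterscreen controls.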
LDHA inh – qHTS assay for inhibitors of human lactate dehydrogenase | L-lactate dehydrogenase A chain (Homo sapiens), P00338 | activity change, % (values are at about 110 or 230 µM) | 0.15% of 480,000 active | AID 1347041, 2019 | purified LDHA, NADH/diaphorase-resazurin fluorescence; stronger effect = lower value; in the data active = activity change below about -30%; inconclusive = mostly about -25% to -30%;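 note: plate controls were DMSO wells for no effect and wells without enzyme for full effect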
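Resorufin fluorescence (ex540/em590), read at 0 and 20 min after diaphorase/resazurin addition, reports the NADH left after a 5 min room-temperature reaction of 2 nM human LDH5 with 0.06 mM NADH and 0.2 mM pyruvate.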
HEK293 tox – qHTS of GLP-1 Receptor Inverse Agonists: Cytotox Screen. 0.13% of 410,000 active. HEK293 cAMP-luciferase reporter cells, luminescence, 24 h. Potency, µM (top dose mostly 38.3 µM), for the others: at the highest dose activity change, negative = inhibition, most hits filed as inhibitors;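 note: loss of luciferase light is scored as toxicity; potency is the fitted concentration of half-maximal effect; % is set by controls: 0 for no effect and ±100 for the full control effect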
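MLSMR compounds, 24 hr on cells at 37 deg C/5% CO2; luminescence after luciferase reagent (12 min RT). Inhibition counted as the undesired cytotoxic outcome.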
IDH1 R132H inh – qHTS for Inhibitors of mutant isocitrate dehydrogenase 1 (IDH1): qHTS | Potency, µM (doses to about 76.6 µM), for inactives: top-dose activity change, negative = inhibition, actives largely listed as inhibitors | IDH1-R132H enzyme, NADPH consumption, diaphorase/resazurin fluorescence | AID 602179, 2012 | 0.093% of 390,000 active; note: potency is the fitted concentration of half-maximal effect; % is set by controls: 0 for no effect and ±100 for the full control effect; nearly all actives have a fitted effect of over 65% in size
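IDH1-R132H (0.5 ug/mL dispensed) in pH 7.5 Tris buffer was preincubated 30 min with compound, then given a substrate mix of 0.016 mM NADPH and 2 mM alpha-KG for 80 min at room temperature; remaining NADPH was read by diaphorase/resazurin fluorescence.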
GLP-1R agonist – qHTS of GLP-1 Receptor Agonists; Glucagon-like peptide 1 receptor (Homo sapiens), P43220; HEK293 GLP-1R CRE-luciferase, luminescence, 4-6 h; cells express a hypersensitive GLP-1R form; Potency, µM (series often up to 45.6 µM), without a hit: at the highest dose activation, actives largely listed as activators; 0.007% of 380,000 active; note: potency is the fitted concentration of half-maximal effect; % of control where 0% means no effect
PTHR1 agonist – qHTS for PTHR1 Agonists: Primary Screen; HEK293 GP2 PTHR1 cells, GloSensor cAMP luminescence, 1 h; Potency, µM (top dose mostly 115 µM), for the others: at the highest dose activation, hits mostly activators; 0.075% of 410,000 active; AID 743266, 2014; note: potency is the fitted concentration of half-maximal effect; nearly all actives have a fitted effect of over 55% in size
Target sequence (Q03431 whole entry, looked up): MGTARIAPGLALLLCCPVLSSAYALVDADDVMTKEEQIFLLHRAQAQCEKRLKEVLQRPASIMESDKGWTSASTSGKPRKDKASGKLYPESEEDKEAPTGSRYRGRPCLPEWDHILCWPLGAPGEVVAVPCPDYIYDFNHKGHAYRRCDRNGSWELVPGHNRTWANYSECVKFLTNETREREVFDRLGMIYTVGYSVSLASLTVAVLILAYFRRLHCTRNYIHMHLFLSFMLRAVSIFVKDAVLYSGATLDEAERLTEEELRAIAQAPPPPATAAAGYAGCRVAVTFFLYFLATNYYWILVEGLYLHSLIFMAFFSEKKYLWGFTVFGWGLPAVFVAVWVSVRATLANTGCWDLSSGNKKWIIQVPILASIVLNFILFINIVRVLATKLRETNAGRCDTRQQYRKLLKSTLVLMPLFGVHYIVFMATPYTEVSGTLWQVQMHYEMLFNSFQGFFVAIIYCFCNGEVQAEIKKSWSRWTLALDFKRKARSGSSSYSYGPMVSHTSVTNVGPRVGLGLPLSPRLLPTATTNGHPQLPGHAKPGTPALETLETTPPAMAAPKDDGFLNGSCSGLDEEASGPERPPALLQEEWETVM
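HEK-293-derived GP2 cells expressing PTHR1 and a GloSensor cAMP reporter, 3,000/well, plated overnight, given luciferin plus IBMX (each 0.5 mM as added) for 1 h at 37 °C, then compound for 1 h at 37 °C. Luminescence was read after 15 min at room temperature.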
* hit, by the source's call; i = inactive; u = inconclusive; x = no result shown; [ ] = dose if it differs, or a comment. Unless noted, calls come from the whole dose curve; as a rule, active = well fitted curve in the direction sought with a large enough effect; inconclusive = small, poorly fitted or top-dose-only effect, or another doubt; inactive = no such curve, though single readings can be large; an effect the other way counts as inactive or inconclusive.

SMILES	GLP1R inv ag	LDHA inh	HEK293 tox	IDH1 R132H inh	GLP-1R agonist	PTHR1 agonist
Cc1cnc(C(=O)OCc2ccc(Cl)cc2)cn1	x	1	x	x	x	x
CC(C)(C)c1ccc(C(=O)N(C2CCCCC2)C2CCCCC2)cc1	x	7	x	x	x	x
CC(NS(=O)(=O)c1ccccc1F)C(=O)Nc1ccc(F)c(Cl)c1 (stereo unspecified)	x	13	x	x	x	x
COc1ccccc1C(O)(c1ccccc1)C(CN1CCOCC1)c1ccccc1 (stereo unspecified)	10µM*	-3	-12%	13%	-2%	i
COc1ccc(CNC(=O)Cc2c(C)c3ccc(OC)c(OC)c3oc2=O)cc1OC	x	5	x	x	x	x
COc1ccc(/C=C/C(=O)Nc2ccc3nc4c(c(Nc5ccccc5OC)c3c2)CCCC4)cc1	8.9µM*	2	u	-30%	x	18%
CCONC(=O)c1cccc(CSC)c1	x	-5	x	x	x	x
CC1(C)CC2CC(C)(CN2S(=O)(=O)c2cccc(C(=O)O)c2)C1 (stereo unspecified)	-8%	-1	1%	11%	-6%	i
CCOC(=O)C1=C(C)N(CC)C(=S)NC1c1ccc(Cl)cc1 (stereo unspecified)	10µM*	-1	u	4%	2%	-30%
CC(=O)Oc1ccc(/C=N/NC(=O)c2ccc(N(C)S(=O)(=O)c3ccccc3)cc2)cc1	u	3	-10%	1%	3%	-18%
CC(C)(c1ccccc1)c1ccc(OCCCN2CCNCC2)cc1	1.1µM*	u	u	11%	12%	i
O=C(NCC(c1ccc(F)cc1)N1CCOCC1)c1ccc(OCc2ccccc2)cc1 (stereo unspecified)	10µM*	-4	-13%	5%	2%	-19%
Cc1ccc(C)c(N2CCN(C(=S)Nc3ccc4nc(N5CCOCC5)cc(C)c4c3)CC2)c1	u	0	10%	1%	-1%	-11%
COc1ccc(OC)c(NC(=O)c2ccc(CN3CCc4ccccc4C3)cc2)c1	11µM*	0	2%	11%	2%	i
O=C(NC1CC1)C1(c2ccc(Cl)cc2)CC1	x	0	x	x	x	x
O=C(CCSc1ccccc1)OCC(=O)c1ccc(Cl)cc1	x	1	x	x	x	x
O=C(Nc1cc(Cl)cc(Cl)c1)C(c1ccccc1)N1CCCCC1 (stereo unspecified)	2.2µM*	-4	7%	-1%	0%	-9%
CCCc1nc2ccccc2c(=O)n1/N=C/c1ccccc1O	4.5µM*	7	-4%	5%	8%	-8%
Cc1ccc(C)c(OCCn2cc(C(=O)O)c3ccccc32)c1	-14%	-12	-6%	33µM*	4%	-16%
O=c1oc(-c2ccccc2)nn1CC(O)COc1ccc(F)cc1 (stereo unspecified)	x	-21	x	x	x	x
CC(=O)NC(C)c1ccc([N+](=O)[O-])cc1 (stereo unspecified)	x	0	x	x	x	x
c1ccc(CN2CCOCC2)nc1	10%	1	7%	0%	5%	i
Cc1ccc(S(=O)(=O)N=Nc2c(O)[nH]c3ccccc23)cc1	2%	-6	-29%	46µM*	0%	i
CCCCN(CC)C(=O)CSc1n[nH]c(=O)c2cc(-c3ccc(OC)c(OC)c3)nn12	x	4	x	x	x	x
CCCCCCn1c(=O)n2n(c1=O)[C@@H]1CN(S(=O)(=O)c3ccc(C)cc3)C[C@]1(O)[C@@H](OC(=O)NCc1ccccc1)C2	11µM*	3	-17%	12%	-3%	-4%
SMILES	GLP1R inv ag	LDHA inh	HEK293 tox	IDH1 R132H inh	GLP-1R agonist	PTHR1 agonist
Nc1ncc(Br)cc1S(=O)(=O)NCCC(=O)NCCc1ccccc1	u	-2	1%	0%	0%	-17%
Cc1cc(C(=O)NNc2c(Cl)cccc2Cl)no1	2.5µM*	-1	-23%	0%	1%	i
O=C(CCl)N1N=C(c2cccs2)CC1c1ccco1 (stereo unspecified)	-17%[0.307 µM]	-3	-11%[0.307 µM]	-4%	-19%	-21%
C=CC[C@H](CC(=O)N(CCO)Cc1ccccc1)C(=O)NC[C@@H](OC(=O)[C@@H](CC=C)Cc1ccc(F)cc1)c1ccccc1	3.2µM*	1	-25%	3%	-5%	-22%
N#CCCN1CCN(Cc2cc(-c3ccccc3)ccc2O)CC1	0%	-8	-14%	6%	-9%	16µM*
O=C(N/N=C/c1cccs1)c1ccncc1	x	14	x	x	x	x
Fc1ccc(OCc2nnc(-c3ccc(Cl)cc3)o2)cc1	x	-2	x	x	x	x
CCOc1cc(/C=C2/C(=O)NN(c3cccc(Cl)c3)C2=O)ccc1O	u	0	-19%	2%	0%	-24%
Cc1cccc(N2C(=O)CC(Sc3nc(C)c4c(n3)CCCC4)C2=O)c1 (stereo unspecified)	-22%	-5	5µM*	0%	22%	-18%[57.5 µM]
O=C(Nc1cc(C(F)(F)F)ccc1N1CCOCC1)c1n[nH]c(=O)c2ccccc12	3%	-5	u	12µM*	-2%	i
COc1ccccc1N1CCN(S(=O)(=O)c2cc(-c3cc(C)no3)ccc2C(C)C)CC1	1µM*	-1	-9%	-5%	5%	-13%
Cc1ccc(OCCCCCCN2CCNCC2)c(Br)c1	2.8µM*	-7	u	5%	-3%	i
Cn1cc(CN2CCC(n3nccc3NC(=O)c3ccccc3Cl)CC2)c2ccccc21	u	0	u	12%	1%	u
COc1ccccc1CNC(=O)c1sc(NC(C)C)nc1C	x	-3	x	x	x	x
CCc1noc(CN2CCN(c3oc(C4CC4)nc3C#N)CC2)n1	x	2	x	x	x	x
CC1CC(NC(=O)CCC2CCCCC2)CC(C)(C)C1 (stereo unspecified)	x	5	x	x	x	x
